This passage reports z-score results from PubChem BioAssay.

A number with no mark means an inactive call. Activity calls are given as the source filed them.

Luciferin 4-monooxygenase (Photinus pyralis), sequence (P08659 whole entry, looked up): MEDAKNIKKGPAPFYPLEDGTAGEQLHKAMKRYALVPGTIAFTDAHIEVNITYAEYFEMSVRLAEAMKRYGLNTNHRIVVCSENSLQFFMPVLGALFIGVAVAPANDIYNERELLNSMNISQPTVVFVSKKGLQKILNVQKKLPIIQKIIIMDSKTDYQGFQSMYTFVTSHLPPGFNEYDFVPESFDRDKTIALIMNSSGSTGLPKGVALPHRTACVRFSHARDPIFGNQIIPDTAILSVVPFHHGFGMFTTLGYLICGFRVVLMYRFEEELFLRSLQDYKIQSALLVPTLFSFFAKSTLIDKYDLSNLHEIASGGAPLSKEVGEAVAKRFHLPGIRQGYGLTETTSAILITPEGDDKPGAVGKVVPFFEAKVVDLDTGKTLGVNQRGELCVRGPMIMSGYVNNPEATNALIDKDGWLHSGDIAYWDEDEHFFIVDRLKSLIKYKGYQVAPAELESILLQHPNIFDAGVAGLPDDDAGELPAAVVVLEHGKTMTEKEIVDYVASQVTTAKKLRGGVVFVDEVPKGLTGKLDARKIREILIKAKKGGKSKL

The assay concerns the target Luciferin 4-monooxygenase (Photinus pyralis) (UniProt P08659). The assay can be described thus: firefly luciferase enzyme inhibitors, primary screen, biochemical, luminescence, purified enzyme, 2006 set (AID 1141).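 Also: cell-free assay with purified firefly luciferase at 100 ng per well in PBS; test concentration not given here.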 Particulars: SteadyGlo luminescence, 30 min, higher = more signal, called active from +8 up or from −8 down.
For the compound `CC(CCN1CCCc2nc(C)c(C)cc21)=NOC(C)CN1CCCCc2nc(C)c(C)cc21` (stereo unspecified), the z-score was -0.0922. Next, `CCN1C(=O)[C@@H]2[C@H]3C(=CC[C@@H]2C1=O)C1(OCCCO1)[C@H]1O[C@H]1[C@H]3O`: -26.1 (active); `Cc1ccc(S(=O)(=O)N[C@@H]2COC(=O)[C@@H](C)COC(=O)CC=C[C@H]2C)cc1`: -0.836; `COC(=O)C1=C(C)N(Cc2ccccc2)[C@]23O[C@](C(=O)OC)(C(=O)N2[C@@H]1c1ccccc1)C(C(=O)OC)=C3C(=O)OC`: -0.371. With `CC(C)CON=C1C[C@@H](O)[C@@H](O)[C@@H]2[C@@H]3C(=O)N(c4ccc(F)cc4F)C(=O)[C@@H]3CC[C@H]12` the figure was 0.819. With `CCOC(=O)CCN1C(=O)[C@H]2[C@H]3[C@H](O)[C@H](O)CC(=NOCC(C)C)[C@H]3CC[C@H]2C1=O` the figure was -0.562. For `CC(C)=CCCC(C)=CCON=C1C[C@@H](O)[C@@H](O)[C@@H]2[C@@H]3C(=O)N(C(C)(C)C)C(=O)[C@@H]3CC[C@H]12`, the z-score was 0.0533. For the compound `C[C@H]1CC[C@H]2C(=O)O[C@H](COc3ccc(C(C)(C)C)cc3)CN2[C@@H]1c1ccc(Br)cc1`, the z-score was -1.73. `COC(=O)CC=C[C@@H](C)[C@@H](C=NO[C@@H]1O[C@H](COC(C)=O)[C@@H](OC(C)=O)[C@H](OC(C)=O)[C@H]1OC(C)=O)NS(=O)(=O)c1ccc(C)cc1`: the z-score was 1.08. With `CCOC(=O)[C@H](CC(C)C)NC(=O)CCC1CC(OC(=O)NCc2cccc3ccccc23)CC2(CCCC(COC(=O)NCc3ccncc3)O2)O1` (stereo partly specified) the figure was 0.301; with `CC(CCN1CCCc2nc(C)c(C)cc21)=NO[C@@H](C)c1cc(-c2c(C)cc(C)cc2C)no1`, 0.0678; with `O=C1[C@H]2[C@H]3[C@H](O)[C@H](O)CC(=NO[C@@H]4O[C@H](CO)[C@@H](O)[C@H](O)[C@H]4O)[C@H]3CC[C@H]2C(=O)N1c1cccc(Oc2ccccc2)c1`, 1.14. Next, `CCOC(=O)NN=C1C[C@@H](O)[C@@H](O)[C@@H]2[C@@H]3C(=O)N(c4ccc(F)cc4F)C(=O)[C@@H]3CC[C@@H]12`: 1.04; `C[C@H]1CC[C@H]2C(=O)OC(CO)CN2[C@@H]1c1ccc(Br)cc1` (stereo partly specified): -0.0741; `Cn1c(=O)n2n(c1=O)[C@H]1[C@H](O)[C@@H]3O[C@@H]3C(=NOCc3ccccc3)[C@H]1CC2`: -0.101. Next, `O=c1n(-c2ccccc2)c(=O)n2n1CC[C@@H]1C(=NOCc3ccccc3)[C@H]3O[C@H]3[C@@H](O)[C@@H]12`: 0.0189; `C[C@@H]1CC[C@H]2C(=O)O[C@@H](Cc3ccccc3)CN2[C@H]1c1ccc(Br)cc1`: 0.178; `CO[C@H]1COC(=O)[C@@H](C)COC(=O)[C@H](C)NC(=O)CC=C[C@H]1C`: -0.185.

`CO[C@H]1COC(=O)CC=C[C@H](C)[C@@H](OC)COC(=O)[C@@H](C)COC(=O)CC=C[C@@H]1C`: the z-score was -0.454. Take `COC(=O)CC=C[C@@H](C)[C@@H](C=NOCC[C@@H]1C=C[C@H](OC(C)=O)[C@@H](COC(C)=O)O1)NS(=O)(=O)c1ccc(C)cc1`: the z-score is 1.2.

`CCOC(=O)CCN1C(=O)[C@H]2[C@H]3[C@H](O)[C@H](O)CC(=NNC(=O)OCc4ccccc4)[C@@H]3CC[C@H]2C1=O`: the z-score is 0.195. With `CC(C)=CCCC(C)=CCON=C1C[C@@H](O)[C@@H](O)[C@@H]2[C@@H]3C(=O)N(Cc4ccccc4)C(=O)[C@@H]3CC[C@@H]12` the figure was 1.19. Next, `C[C@@H](ON=C1[C@H]2CCn3c(=O)n(-c4ccccc4)c(=O)n3[C@H]2[C@H](O)[C@@H]2O[C@H]12)c1cn([C@@H]2COC[C@H]2O)nn1`: 0.704; `COc1cc(O)c(C(=O)C=Cc2ccc3c(c2)OCO3)c(OC)c1`: -5.1. Next, `COC(=O)CC=C[C@@H](C)[C@@H](C=NO[C@H](C)c1cn([C@H](CO)Cc2ccccc2)nn1)NS(=O)(=O)c1ccc(C)cc1`: -0.965; `COc1ccc(O[C@H]2C=C[C@@H](c3ccccc3)O[C@@H]2COC(=O)CCC(C)=NO[C@@H]2O[C@H](COC(C)=O)[C@@H](OC(C)=O)[C@H](OC(C)=O)[C@H]2OC(C)=O)cc1`: 1.16.
